# Source: PubChem BioAssay (NCATS)
# Inconclusive results are not listed. Entries that show only a call come without a potency. Unmarked numbers belong to inactive results. Calls of active or inactive are those of the source. Calls come from the whole dose curve; as a rule, active = well fitted curve in the direction sought with a large enough effect; inconclusive = small, poorly fitted or top-dose-only effect, or another doubt; inactive = no such curve, though single readings can be large; an effect the other way counts as inactive or inconclusive.
# Legend:
# [1] = biological target: Cellular tumor antigen p53 (Homo sapiens) (UniProt P04637); assay: Primary qHTS for small molecule compounds that upregulate eGFP-tagged delta133p53alpha (in N-terminal) cells. (AID 2060322); conditions: NCI-H358 eGFP-delta133p53alpha fluorescence, 24 h; activation: active compounds read high; note: nearly all actives have a fitted effect of over 75% in size; note: potency is the fitted concentration of half-maximal effect; for activation: series mostly up to about 56 µM
# Sequence of Cellular tumor antigen p53 (Homo sapiens) (P04637 whole entry, looked up): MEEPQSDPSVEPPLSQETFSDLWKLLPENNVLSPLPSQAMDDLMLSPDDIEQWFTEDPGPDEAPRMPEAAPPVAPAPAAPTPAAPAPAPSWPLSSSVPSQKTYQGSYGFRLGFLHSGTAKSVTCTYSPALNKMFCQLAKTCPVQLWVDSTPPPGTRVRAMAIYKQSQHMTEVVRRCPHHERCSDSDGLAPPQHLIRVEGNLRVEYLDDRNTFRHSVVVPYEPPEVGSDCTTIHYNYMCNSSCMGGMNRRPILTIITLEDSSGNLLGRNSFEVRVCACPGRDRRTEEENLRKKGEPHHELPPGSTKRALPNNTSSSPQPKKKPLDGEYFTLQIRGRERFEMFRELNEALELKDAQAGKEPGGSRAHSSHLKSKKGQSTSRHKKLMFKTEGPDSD
# Summary of the method: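 NCI-H358 cells pre-induced 24 h with 10 ng/ml doxycycline to express N-terminal eGFP-delta133p53alpha, then dosed 24 h at 37C without doxycycline; fixed, Hoechst-stained, GFP intensity by laser scanning cytometry, normalized to DMSO (0%) and 57.5 uM 5-azacytidine (100%).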
# [2] = biological target: Aldehyde dehydrogenase, mitochondrial (Homo sapiens) (UniProt P05091); assay: qHTS for Inhibitors of the Aldehyde Dehydrogenase Family (ALDH2) Primary screen (AID 2061308); note: nearly all actives have a fitted effect of over 55% in size
SMILES,activation [1] [%],Potency [2],Potency [1]
COc1cc(CC(COC2OC(CO)C(O)C(O)C2O)c2cc(/C=C/CO)cc(OC)c2O)ccc1O (centres undefined),-6.25,inactive,–
COc1cc(C(=O)OCC2=CCC3C(C(=O)O)=COC(O[C@@H]4O[C@H](CO)[C@@H](O)[C@H](O)[C@H]4O)C23)ccc1O (some centres undefined),-9.82,inactive,–
COc1cc(N2CCC(N3CCN(C)CC3)CC2)ccc1Nc1ncc(Cl)c(-c2c[nH]c3ccccc23)n1,–,inactive,8.49 µM (active)
Fc1ccc(CN2CCC(Nc3ccc(C(F)(F)F)nn3)CC2)cc1F,-6.21,inactive,–
C=C1C(O)CC2C(C(=O)O)=COC(OC3OC(CO)C(O)C(O)C3OC(=O)/C=C\c3ccc(O)cc3)C12 (centres undefined),-22.9,inactive,–
CC1(C)CC[C@]2(C(=O)O[C@@H]3O[C@H](CO)[C@@H](O)[C@H](O)[C@H]3O)CC[C@]3(C)C(=CCC4[C@@]5(C)C[C@@H](O)[C@H](O)C(C)(C)C5[C@H](O)C[C@]43C)[C@@H]2[C@@H]1O (some centres undefined),-11.5,inactive,–
C/C=C1\[C@H](OC2OC(COC3OC(CO)C(O)C(O)C3O)C(O)C(O)C2O)OC=C(C(=O)OC)[C@H]1CC(=O)OCCc1ccc(O)cc1 (some centres undefined),-13,inactive,–
O=C(O[C@H]1[C@H](Oc2ccc(O)cc2CO)O[C@H](CO)[C@@H](O)[C@@H]1O)c1ccccc1,-10.7,inactive,–
COc1cc(C2Oc3c(OC)cc(CCCO)cc3C2CO)ccc1O (centres undefined),-18.8,inactive,–
C=CC1C(OC2OC(CO)C(O)C(O)C2O)OC=C(C(=O)OC)C1CC1CC(=O)CC(CCc2ccc(O)cc2)O1 (centres undefined),19.6,inactive,–
CC[C@@H]1[C@H]2CCCCN3C(=O)C[C@H]([C@@H]4[C@H]1OC(=O)[C@H]4C)[C@@H]23,-0.763,inactive,–
CC1(CO)CC(O)[C@]2(C(=O)O)CCC34CC3(C=CC3[C@]5(C)C(CC[C@]34C)C(C)(CO)[C@@H](O)[C@H](O)[C@@H]5O)C2C1 (some centres undefined),9.92,inactive,–
C[C@@H]1O[C@@H](O[C@H]2[C@@H]3C=CO[C@@H](O[C@@H]4O[C@H](CO)[C@@H](O)[C@H](O)[C@H]4O)[C@@H]3[C@@]3(CO)O[C@@H]23)[C@H](OC(=O)/C=C/c2ccc(O)c(O)c2)[C@H](O)[C@H]1O,-5.34,inactive,–
CC(C)S(=O)(=O)N[C@H]1CCOC[C@@H]1c1ccc(-c2ccc(C#N)s2)cc1,-15,inactive,–
C=CCC1=C[C@]2(OC)[C@H](C)[C@@H](c3ccc(OC)c(OC)c3)O[C@]2(OC)CC1=O,-3.57,inactive,–
CC(CO[C@@H]1O[C@H](COC(=O)/C=C/c2ccc(O)c(O)c2)[C@@H](O)[C@H](O)[C@H]1O)C1(O)COC(=O)C1 (some centres undefined),6.87,inactive,–
Cc1cc(N(C)C)ccc1-c1nc2ccc(-c3nc4ccc(N5CCN(C)CC5)cc4[nH]3)cc2[nH]1,–,inactive,30.1 µM (active)
C=C(C)Cn1c(SCC(=O)c2cccs2)nc2sc3c(c2c1=O)CCCC3,-5.73,inactive,–
COc1cc(Nc2ccc([N+](=O)[O-])cc2C(=O)O)cc2ccccc12,-11.9,inactive,–
CC(=O)OC/C(=C/C(=O)O)CC[C@@H]1C(CO)=CC[C@@H]2C(C)(C)CCC[C@@]12C,2.29,inactive,–
CC1=C(C(=O)O[C@@H]2O[C@H](COC3OCC(O)C(O)C3O)[C@@H](O)[C@H](O)[C@H]2O)C(C)(C)CCC1 (some centres undefined),-13,inactive,–
CC1=C(CCC(C)O[C@@H]2O[C@H](CO)[C@@H](O)[C@H](O)[C@H]2O)C(C)(C)CC(O)C1 (some centres undefined),-7.63,inactive,–
CC(O)/C=C/C1(O)C2(C)COC1(C)CC(O)C2 (centres undefined),9.82,inactive,–
O=C(O[C@H]1[C@@H]2C=CO[C@@H](O[C@@H]3O[C@H](CO)[C@@H](O)[C@H](O)[C@H]3O)[C@@H]2[C@@]2(CO)O[C@@H]12)c1ccc(O)c(O)c1,-2.68,inactive,–
CC1=CC(=O)CC(C)(C)C1/C=C/C(C)O[C@@H]1O[C@H](CO)[C@@H](O)[C@H](O)[C@H]1O[C@@H]1OC[C@](O)(CO)[C@H]1O (some centres undefined),-2.68,inactive,–
C=C1C(=O)O[C@H]2CC(=C)[C@H]3CC[C@@](C)(O)[C@@H]3CC12 (some centres undefined),–,inactive,15.1 µM (active)
COc1ccc(C)c2sc(NC(=O)c3ccncc3)nc12,-15.7,inactive,–
